Assay results as given in the supplement of paper PMC11417369.
Over roughly 25,000 sequences, “ln(normalized median fluorescence intensity)” has its median near 6.7; the highest 2% begin near 10. Only a selection was taken, and the highest values are over-represented in it overall.

These sequences were tested on PfHDP1 homeodomain (GST-tagged) (assay: gcPBM binding intensity (ln(normalized median fluorescence intensity)); higher = stronger DNA binding).
Method in brief: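 For binding intensity, the highest Masliner-normalised natural-log median intensity across replicate spots of either probe orientation was taken. Protein bound to the array was stained with Alexa488 anti-GST antibody and scanned at 488 nm. The protein, GST-tagged P. falciparum DNA-binding domains from E. coli at about 25 μg on average, had been applied for 1 h to an Agilent 4 × 180k array of primer-extended double-stranded 36-bp intergenic genomic probes and negative controls.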

Row | Sequence | gcPBM binding intensity (ln)
1 | AAAAGTTGTATTTGCACACATAAAAAAAAGATATTA [CACACA_site3840] | 10.3
2 | ATAATACAAAATACATGTACAAATATTTTTCATATT [XGTACX_site1721] | 6.43
3 | ATACATAAAATTAAAACACACATTTGATTAAATACG [CACACA_site7088] | 6.6
4 | TATTTATGCACGCGTGCACACACATATGAAAAAAGG [CACACA_site9090] | 10.9
5 | AATTATATAAGCCACGCATGTGTGCATAAAAATACA [TGCATGCA_site114] | 10.9
6 | TGTGTATATGTGCAAAGTACAAAAAAGAAATTATTT [XGTACX_site7569] | 9.87
7 | TATAAATTTGTTGTTGCATGCAGTATACCAAAAAAA [TGCATGCA_site445] | 7.18
8 | TTAAAAAAATTAATATGTACATATATTTATATATAT [XGTACX_site5317] | 6.54
9 | GAAATAATTTCATATACACACATATACATACATACA [CACACA_site1358] | 7.13
10 | TTTTTTTTTTTTAATACACACATATTTATATTTATT [CACACA_site7802] | 6.63
11 | ATAAAATATATATATATAAAAATAAATACATAAATA [GTGCAC_negctrl_site157] | 6.31
12 | TATATATAAATATATGTGCACTTTTTATATTTATAT | 9.06
13 | AATGTCCTTATTTGCACACACACATATAAGAAATTT [CACACA_site3186] | 10.6
14 | TAATGATAAATACATACACACAAAAAATGATATATA [CACACA_site7258] | 6.48
15 | TATGTATAAATATATGCACACATATATATATTTATA [CACACA_site9150] | 9.35
16 | TATTATATTATACATACACACCCATATAATATGTTT [CACACA_site8191] | 6.85
17 | TTATAAAAGAAAAAAAAAAAAAAAAAAAAAAAAAAA [CACACA_negctrl_site1006] | 6.11
18 | TATATATATATGTGCACACATAAAGATATTATTTTT [CACACA_site3733] | 10.1
19 | AATATAATATAATGCACACATAAACAAAAAAAAAAA [CACACA_site783] | 10.5
20 | ATTTTTTTATTTTGTGCACACACATAAAAATATATA [CACACA_site762] | 11.4

Row | Sequence | gcPBM binding intensity (ln)
21 | ATATCTATAATAAATACACACATTTATATAGATAAA [CACACA_site7518] | 6.38
22 | GTATCAATAAAAAACAGTACATATATAATATATTTA [XGTACX_site1083] | 6.24
23 | AGTAATAGTTTGTGCACACTCAAGTATATCATATAT [CACACA_site4034] | 11.2
24 | TATATATAATATTGCACACAAAATTAAAAGTAAATA [CACACA_site19] | 10.3
25 | CAAACAATTAAACAAACACACATATACATGTATATA [CACACA_site2060] | 6.54
26 | CGTAATAAAAACAAATGTACATGACCTGGACAGGTT [XGTACX_site6560] | 6.4
27 | AATCAAAGTAATTTAACACACAATTTTAATACTGTT [CACACA_site7169] | 6.23
28 | TGTTTTTAAAAATATACACACACAGATATTATATAT [CACACA_site8162] | 6.73
29 | TTATAGAACTATATTGCACACATAATATATATATAT [CACACA_site9042] | 10.1
30 | ATAACAAAAATCCTTGTGCACTATTTTAATAGAGTC | 10.5
31 | ATATATATTTAAAAAAGTACAGAAGAAAATAACCCA [XGTACX_site642] | 7.19
32 | TATATTAACAAAATGGTGCAATAATTTCTATATTAT [GTGCAC_site9857] | 10.5
33 | TTTACATTTATGTGCACACATTCCATTTGAAAGTAA [CACACA_site1953] | 10.9
34 | TGTATATATAAACATGCACACGTGGTTGTATATATA [CACACA_site9078] | 8.31
35 | TGTATAATATTTGGTGCACACAAATTAACAACTGTT [CACACA_site9245] | 10.6
36 | TATATATATTAGTGTGCACACTTTTTATTTTTATCC [CACACA_site8506] | 10.5
37 | ATCTTATATATACGTTGTACTACAGGATATGTCATA [XGTACX_site5734] | 6.63
38 | CTTATTTTGTTATAAGTGCATTTTTTAAAATTTCTT | 8.33
39 | ATATATATATATTGCACACACAATTATTATTATTAT [CACACA_site2299] | 10.6
40 | TTATATGTTTTGTGTACACAATTTATTAAATTAATA [CACACA_site5645] | 8.03

Row | Sequence | gcPBM binding intensity (ln)
41 | ATATATATATATATTGCACACATATAAATATATATA [CACACA_site8167] | 10.9
42 | ATAATATATGTATGTATGCACTTTTATTATTTTTTT | 7.24
43 | AATAATAAAAAAAGTGCACACACATAATATATATAT [CACACA_site9100] | 8.79
44 | TGGAGGTCAGTTCACAGTACCCAGGAAATCTACGGA [XGTACX_site1995] | 5.93
45 | TTAATATTCCAGCTTTGTACATATATATATTATAAA [XGTACX_site7954] | 6.6
46 | ATAAATACATATGTGTGTACACATTATATATATATA [XGTACX_site1486] | 9.17
47 | AATATAATATATTGCACACAAAAAGTGAATTATTCT [CACACA_site1684] | 10.7
48 | TACACATAATATAATGCATGTGTGATGTATGTTTAA [TGCATGCA_site697] | 6.56
49 | TGTGCATAAATTTATGCACACATAAAAAAAAAAAAA [CACACA_site8954] | 11
50 | TATTTCATTAATGTCACTTTGAAAGAAATGAAAAAA [CACACA_negctrl_site1803] | 6.44
51 | AAAAAAAAAAAAACTAGTACATATATATAGTATGAA [XGTACX_site6279] | 6.33
52 | GCTAAACAATAGTTTGCACACAATTTAAATATATAT [CACACA_site193] | 10.3
53 | AAAAAAGAATTGTGCACACACAAAAAATGTTCATAA [CACACA_site1103] | 10.3
54 | AGGTGCAAAAATAAAACATGCAAAAATAAAAATGAA [TGCATGCA_site502] | 10.7
55 | ATGTGCAAATATTAAAGTACTAAATTTTATTATTTT [XGTACX_site7306] | 11.3
56 | TCAAAAAATATATTTGCACACTCAAAAAAAAAAAAA [CACACA_site860] | 10.2
57 | TAAATATATATATAAGTGCATTATATATATATATAA | 9.53
58 | TTTTCATTTTTCTTTACACACATATATATATATATA [CACACA_site2236] | 9.23
59 | TATATACATATATGCACACAAAAAAATATATATTTT [CACACA_site1729] | 10.1
